# Compound activity: PubChem, National Center for Advancing Translational Sciences (NCATS)
# SARS PLpro yeast = inhibitors of SARS-CoV papain-like protease in yeast; S. cerevisiae expressing SARS-CoV PLpro, growth rescue; Potency, µM (highest dose often 32.9 µM), without a hit: at the highest dose activity, positive = growth rescue, most hits filed as activators; hit rate 0.19% among 330,000; AID 485353; calls by dose curve; further: 0% is about no effect; nearly all actives have a fitted effect of over 55% in size
# AMA1-RON2 inh = AMA1-RON2 (P. falciparum) interaction inhibition. AID 720542. hit rate 0.2% among 360,000. Potency, µM (top dose mostly 58.2 µM), without a hit: at the highest dose activity change, negative = inhibition, most hits filed as inhibitors. AlphaScreen AMA1-biotinylated RON2 peptide binding;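 further: 0% = vehicle wells and -100% = peptide control; nearly all actives have a fitted effect of over 45% in size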
#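 AMA1 (3D7) with his tag at 25 nM final met compounds first, then biotinylated RON2 peptide at 25 nM; detection used donor plus acceptor beads, 10 µg/mL apiece, read by AlphaScreen after 30 min at room temperature.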
# HCV inh = blocks hepatitis C virus; Huh7.5.1 HCVcc-Cre infection, luciferase reporter, 44 h; Potency, µM (highest dose often 41.8 µM), inactives show at the highest dose activity change, negative = inhibition, usual class: inhibitors; hit rate 3.4% among 340,000; AID 651820; further: on the % scale 0 is the no-effect control and ±100 the full control effect
#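 Infectious HCVcc-Cre (~0.5 moi) was added to cells just after compound, with cells seeded 4 h earlier at 1,000 per well. Luciferase activity after 44 h culture reported infection; substrate was incubated 15 min at room temperature before reading.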
# Pf growth 96h = P. falciparum growth inhibition at 96 hour, primary screen for plastid delayed-death inhibitors; P. falciparum luciferase reporter growth, 96 h; Potency, µM (titrated, usually from 28.7 µM), for the others: top-dose activity change, negative = inhibition, most hits filed as inhibitors; hit rate 6.9% among 320,000; AID 504834; further: on the % scale 0 is the no-effect control and ±100 the full control effect
#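 Cell-based qHTS: luciferase-tagged P. falciparum in erythrocytes (2% hematocrit, 0.05% parasitemia final) incubated with compounds for 96 hours, 37 C, 5% CO2; luciferase detection reagent then added and luminescence measured.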
# NS1 function inh = influenza NS1 inhibition | Potency, µM (highest dose often 46.1 µM), without a hit: at the highest dose activity, positive = more growth | hit rate 0.4% among 270,000; calls by dose curve; further: actives are rising curves; nearly all actives have a fitted effect of over 50% in size
#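 Compounds were scored for reversing the slow growth caused by influenza A NS1 in S. cerevisiae, measured by optical density at 600 nm. Assay medium contained 2% galactose at pH 6.0; NS1-free yeast of the same strain were the positive control.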
# Pf growth 48h = inhibits P. falciparum growth in the first generation, 48 h; P. falciparum luciferase growth in erythrocytes, 48 h; Potency, µM (top dose mostly 28.7 µM), for inactives: at the top dose activity change, negative = inhibition, actives largely listed as inhibitors; hit rate 5.9% among 310,000; further: on the % scale 0 is the no-effect control and ±100 the full control effect
#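 Luciferase-expressing parasites in RBCs, 2% Hct / 0.1% parasitemia final; RPMI 1640 + 0.5% Albumax; 37 C, 5% CO2, one generation; luminescence read-out, lower signal = inhibition.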
# * marks the source's active call; other numbers are inactive results; i = inactive; ? = inconclusive; . = no result given; [ ] = dose if it differs, or a comment. This is a sample that favours compounds with a hit; in the whole collection about 12% have one here. Unless noted, the call rests on the fitted dose curve; in most records, active means well fitted curve in the direction sought with a large enough effect; inconclusive means small, poorly fitted or top-dose-only effect, or another doubt; inactive means no such curve, though single readings can be large; an effect the other way counts as inactive or inconclusive. Potency means the concentration at half of the fitted maximal effect.
SMILES,SARS PLpro yeast,AMA1-RON2 inh,HCV inh,Pf growth 96h,NS1 function inh,Pf growth 48h
CCOc1ccc(OCCCC(=O)NCCc2ccc(OC)cc2)cc1,-0.4%,-3.3%,-28.2%,?,-3.6%,-1.6%
CCOc1cccc(-c2cc(NCCc3ccccn3)n3nccc3n2)c1,.,62.4%,.,.,.,.
FC(F)(F)c1cccc(C2NCc3ccccc3-n3cccc32)c1 (configuration not stated),-2.4%,3.2%,1.7%,4.65µM*,4.6%,-20.9%
Cc1c(C)n(Cc2ccc(F)cc2)c2ccc(C(=O)NCCCN3CCOCC3)cc12,1.8%,-22.9%,?,33.3%,7.7%,9.28µM*
CC(C)(C)n1cccc1/C=C1\C(=O)NC(=O)N(c2ccccc2)C1=O,7.9%,-2.4%,16.7%,10.4µM*,0.1%,-6.6%
COC(=O)c1[nH]c2cc(C)ccc2c1NC(=O)CN1CCN(c2ccccc2OC)CC1,-10.9%,-4.6%,10µM*,?,-11.7%,?
COc1ccc(C(=O)C2CCCN(C(=O)c3cccc(N(C)C)c3)C2)cc1OC (configuration not stated),4.0%,-2.7%,5.9%,-13.7%,-9.1%,?
S=C(NCCC1=CCCCC1)NCc1ccco1,-0.7%,0.6%,-17.6%,27.6%,-2.5%,18.2%
CSc1ccc(NC(=O)NCCCN2CCN(c3ccccc3F)CC2)cc1,2.8%,-10.2%,-33.5%,45.3%,-5.0%,?
Cc1cccc(OCc2nnc(SCC(=O)N(C(C)C)C(C)C)n2Cc2ccco2)c1C,-2.8%,-2.7%,2.5%,?,-14.4%,11.7µM*
COc1ccc(CCC(=O)NC2CCCN(Cc3ccc(Cl)cc3)C2)cc1OC (configuration not stated),4.2%,-0.3%,-14.7%,42.1%,5.7%,?
CCCN1CCCC2Cc3nc(N)ncc3CC21 (configuration not stated),.,.,.,12µM*,.,-5.2%
O=C(Cc1cc(=O)[nH][nH]1)N/N=C/c1ccccc1Cl,-4.5%,20.7%,17.1%,-0.7%,?,-21.8%
COc1ccc(C(C)=O)cc1CSc1nc2ccccc2c(=O)n1-c1ccccc1,-6.9%,-1.2%[2.32 µM],-10.9%,?,-7.1%,-28.5%
CSCCC(C(=O)Nc1c(C)cccc1C)N1CCC(Cc2ccccc2)CC1 (configuration not stated),.,-12.7%,.,.,.,.
COC(=O)C1=C(c2ccc(F)cc2OCc2ccccc2)C[C@@H]2CC[C@H]1N2C(=O)NC1Cc2ccccc2C1,0.8%,-3.6%,11.2µM*,1.65µM*,.,?
CC(Sc1nc2ncc(Cl)cc2[nH]1)C(=O)NC1(C#N)CCCCC1 (configuration not stated),-6.6%,1.2%,?,-14.5%,.,2.3%
COc1ccc(C(=O)Nc2ccccc2)cc1NC(=O)c1ccc([N+](=O)[O-])cc1,-3.1%,-9.6%,?,?,3.5%,1.3%
C[C@@]12CC(=O)NC1N(C(=O)c1ccccc1)C(c1ccccc1OC(=O)c1ccccc1)C2 (some centres not stated),2.8%,-16.2%,14.4%,.,-3.2%,?
O=C(O)CCCNC(=O)Cc1ccccc1,0.6%,20.9%,5.8%,7.5%,4.0%,25.1%
COc1ccc(CNC(=O)C2=CCN(S(=O)(=O)c3ccc(C)cc3)CC2)cc1,2.4%,1.5%,1.9%,-25.2%,-7.9%,-19.1%
O=C(NCC1COc2ccccc2O1)c1ccc(NC(=O)C(c2ccccc2)c2ccccc2)cc1 (configuration not stated),6.6%,0.0%,?,?,16.1%,9.28µM*
Cc1ccc(C2Nc3ccccc3-c3nc4ccccc4n32)o1 (configuration not stated),-35.3%,44.7%,?,290.2%,-93.5%,216.3%
COC(=O)c1ccc2c(=O)n(C3CCCCC3)c(SCC#N)nc2c1,17.7%,0.2%,3.6%,-11.7%,-37.1%,-8.3%
CCOC(=O)N/N=C/c1ccc(N(CC)CC)cc1O,-20.6%,41.6%[2.32 µM],3.55µM*,4.15µM*,-22.9%,?
SMILES,SARS PLpro yeast,AMA1-RON2 inh,HCV inh,Pf growth 96h,NS1 function inh,Pf growth 48h
COc1ccccc1CN(C(=O)Cc1cccs1)C(C(=O)NC1CCCC1)c1ccncc1 (configuration not stated),3.8%,22.6%,3.9%,16.5%,-15.9%,?
O=C(NCC1COc2ccccc2O1)C1CCN(S(=O)(=O)c2ccc(Cl)cc2)CC1 (configuration not stated),0.7%,-6.3%,11.2µM*,?,.,?
CCCCSCCCNC(=O)c1cn(C)c2ccc(S(=O)(=O)N3CCCC3)cc2c1=O,4.2%,-7.7%,0.0%,10.4µM*,13.6%,?
CC1(CCc2ccccc2)NC(=O)N(CC(=O)Nc2ccc(OC(F)F)cc2)C1=O (configuration not stated),-4.2%,6.9%[11.6 µM],-28.0%,.,.,.
OC(COc1ccc(F)cc1)CN1CCN(CC(O)COc2ccc(F)cc2)CC1 (configuration not stated),0.0%,-0.7%,31.6µM*,17.8%,-0.3%,-17.7%
CCc1ccc2[nH]c(=O)c(CN(CCN(CC)CC)C(=S)NCc3ccco3)cc2c1,-0.6%,-19.5%,?,18.8%,2.4%,9.28µM*
Cc1ccc(-n2nc3c(=O)n(C(C)C(=O)NCc4ccc(Cl)cc4)nc(C)c3c2C)cc1 (configuration not stated),-1.1%,-11.0%,22.4µM*,1.65µM*,-26.4%,?
Cc1cc(C(=O)NC2CCCN(Cc3ccc(Cl)cc3)C2)c(C)o1 (configuration not stated),-5.5%,5.4%,-5.6%,?,6.6%,10.4µM*
O=C(/C=C/c1cccc(O)c1)c1ccc(N2CCOCC2)cc1,-0.8%,-0.4%,-26.1%,?,-5.9%,122.0%
Cc1ccc(NC(=O)CSc2nnc(CSc3nc(C)cc(C)n3)n2Cc2ccco2)c(C)c1,0.6%,4.7%,11.2µM*,-26.4%,-4.3%,?
C/C(=C(/CCO)SS/C(CCO)=C(\C)N(C=O)Cc1cnc(C)nc1N)N(C=O)Cc1cnc(C)nc1N,.,.,.,?,.,-6.5%
CCCn1c(CN2CCN(C(=O)c3ccco3)CC2)nc2cc(S(=O)(=O)N(C)C)ccc21,2.1%,23.1%,-18.9%,9.28µM*,.,10.4µM*
CCN(CC)c1ccc(/C=N/NC(=O)CNC(=O)C2COc3ccccc3O2)c(O)c1 (configuration not stated),?,23.8%,11.2µM*,?,-11.8%,?
CCOC(=O)c1sc2nc(CC(=O)OC)nc(NCCN3CCOCC3)c2c1C,-3.4%,15.1%,?,?,-2.0%,?
C[C@@H](CNC1CCCCC1)OC(=O)c1ccccc1,.,.,.,2.56µM*,.,2.03µM*
